# Results taken from the supplement of paper PMC9135407.
# “And” between values parts separate entries of the source, which are not always exact repeats. Equal entries are not always repeated. Structures can show the parent of a compound that is named as a salt. Out of some 5,800 compounds screened, about 620 (11%) showed activity. This is one part of a sample in which actives are shown more often than they occur. Unmarked numbers belong to inactive results.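 How the source made its calls: active = score above a cut-off or among the top three wells of a plate; in these data no inactive exceeds 0.85.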
# System: primary human hepatic stellate cells (donor 1)
# Test: scaled lipid accumulation score (0 = DMSO-like, 1 = nortriptyline-like); higher = stronger HSC inactivation (lipid re-accumulation), active = hit call of the paper
# Details: 48 h
# [1] = library stock concentration: 1 mM
# [2] = library stock concentration: 10 mM
# [3] = library stock concentration: 6.4 mM
# [4] = library stock concentration: 3.33 mM
# [5] = library stock concentration: 80 uM
# [6] = library stock concentration: 400 uM
# [7] = library stock concentration: 2 mM
structure (smiles),measurement,setting,value
O=C(O)CCC/C=C\C[C@H]1C(=O)C=C[C@@H]1/C=C/[C@@H](O)COc1ccccc1 [16-phenoxy tetranor Prostaglandin A2],scaled lipid accumulation score,[1],≤ 0
CCCCCCCCCCCCCCCC(=O)OC[C@H](COP(=O)([O-])OCC[N+](C)(C)C)OC(=O)CCCCCCCC(=O)O,scaled lipid accumulation score,[1],≤ 0
CC(C)(C)[C@]1(O)CCN2C[C@H]3c4ccccc4CCc4cccc(c43)[C@@H]2C1,scaled lipid accumulation score,[2],0.691
CC(C)(C)[C@]1(O)CCN2C[C@H]3c4ccccc4CCc4cccc(c43)[C@@H]2C1 [(+)-Butaclamol hydrochloride],scaled lipid accumulation score,[2],0.672
CCCCC[C@H](O)/C=C/C=C\CCCCCCCC(=O)O,scaled lipid accumulation score,library stock concentration: 100 uM,≤ -0.021
CCCCCC(=O)/C=C/[C@@H]1[C@@H](C/C=C\CCCC(=O)O)[C@@H](O)C[C@H]1O [15-keto Prostaglandin F2.alpha.],scaled lipid accumulation score,[1],≤ 0
Clc1ccc2c(c1)C(N1CCNCC1)=Nc1ccccc1O2 [Amoxapine] [listing 1 of 4 here],scaled lipid accumulation score,[2],1.05 (active)
Clc1ccc2c(c1)C(N1CCNCC1)=Nc1ccccc1O2,scaled lipid accumulation score,[2],0.843
CCN(CC)CCCCN1c2ccccc2Oc2ccc(Cl)cc21 [10-DEBC hydrochloride],scaled lipid accumulation score,[2],0.5
CC(=O)NNC(=O)N1Cc2ccccc2Oc2ccc(Cl)cc21,scaled lipid accumulation score,[2],≤ 0 and ≤ -0.006
Clc1ccc2c(c1)C(N1CCNCC1)=Nc1ccccc1O2 [Amoxapine] [listing 2 of 4 here],scaled lipid accumulation score,[3],0.598
Clc1ccc2c(c1)C(N1CCNCC1)=Nc1ccccc1O2 [Amoxapine] [listing 3 of 4 here],scaled lipid accumulation score,[3],0.886 (active)
CCN(CC)CCCCN1c2ccccc2Oc2ccc(Cl)cc21 [Akt Inhibitor X],scaled lipid accumulation score,[4],0.225
Clc1ccc2c(c1)C(N1CCNCC1)=Nc1ccccc1O2 [Amoxapine] [listing 4 of 4 here],scaled lipid accumulation score,,0.863 (active)
"Nc1ncnc2c1ncn2[C@@H]1O[C@@H]2COP(=O)(O)O[C@H]2[C@H]1O [Adenosine 3',5'-cyclic monophosphate]",scaled lipid accumulation score,[2],0.281
NC(C(=O)O)C(O)C(=O)O (racemic) [DL-threo-beta-hydroxyaspartic acid],scaled lipid accumulation score,[2],≤ -0.07
O=C[C@@H]1CCCN1C(=O)[C@@H]1CCCN1C(=O)OCc1ccccc1 [Z-prolyl-prolinal],scaled lipid accumulation score,library stock concentration: 15.1 mM,0.107
CO/N=C(\C(=O)N[C@@H]1C(=O)N2C(C(=O)O)=C(CSC(=O)c3ccco3)CS[C@H]12)c1csc(N)n1 [Ceftiofur HCl],scaled lipid accumulation score,[4],0.015
same,scaled lipid accumulation score,[2],≤ 0
CO/N=C(\C(=O)N[C@@H]1C(=O)N2C(C(=O)O)=C(CSC(=O)c3ccco3)CS[C@H]12)c1csc(N)n1,scaled lipid accumulation score,[2],≤ 0
CC[C@H]1OC(=O)[C@H](C)[C@@H](O[C@H]2C[C@@](C)(OC)[C@@H](O)[C@H](C)O2)[C@H](C)[C@@H](O[C@@H]2O[C@H](C)C[C@H](NC)[C@H]2O)[C@](C)(O)C[C@@H](C)CN(C)[C@H](C)[C@@H](O)[C@]1(C)O,scaled lipid accumulation score,[2],0.363
Cc1ccc2c(c1)C(=O)C1(O)CCN(c3ccccc3)C1=N2 (configuration not stated) [Blebbistatin],scaled lipid accumulation score,library stock concentration: 17.1 mM,0.072
Cc1ccc2c(c1)C(=O)C1(O)CCN(c3ccccc3)C1=N2 (configuration not stated),scaled lipid accumulation score,[1],≤ 0
same,scaled lipid accumulation score,[2],≤ -0.006
"CCCCC[C@H](O)/C=C/[C@@H]1[C@@H](C/C=C\CCCCCC(=O)O)[C@@H](O)C[C@H]1O [1a,1b-dihomo Prostaglandin F2.alpha.]",scaled lipid accumulation score,[1],≤ 0
"CCCCC(C)(C)[C@H](O)/C=C/[C@H]1C=CC(=O)[C@@H]1CCCCCCC(=O)O [16,16-dimethyl Prostaglandin A1]",scaled lipid accumulation score,[1],≤ 0
CCCCCCCC/C=C/CCCCCCCC(=O)O [Elaidic Acid],scaled lipid accumulation score,[1],≤ 0
C(=C/CCNC)(/c1c(cccc1)CC2)\c3c2cccc3 [Nortriptyline],scaled lipid accumulation score,library stock concentration: 7.6 mM,0.971 (active)
c1ccc(\C(\c2c3cccc2)=C\CCNC)c(C=C3)c1 [Norcyclobenzaprine],scaled lipid accumulation score,,1.13 (active)
CNCCC=C1c2ccccc2CCc2ccccc21 [Nortriptyline],scaled lipid accumulation score,[2],0.72
CNCCC=C1c2ccccc2CCc2ccccc21.Cl,scaled lipid accumulation score,[2],1.02 (active)
Cl.C(=C\CCNC)(/c1c(cccc1)CC2)\c3c2cccc3 [Nortriptyline hydrochloride],scaled lipid accumulation score,,1.13 (active)
OCc1ccccc1,scaled lipid accumulation score,[2],≤ 0
CC(=O)N[C@@H](Cc1c[nH]c2ccccc12)C(N)=O [Acetyltryptophanamide],scaled lipid accumulation score,[2],≤ 0
COc1ccc2c(Oc3ccc(NC(=O)c4c(C)n(CC(C)(C)O)n(-c5ccccc5)c4=O)nc3)ccnc2c1,scaled lipid accumulation score,[4],≤ 0
same,scaled lipid accumulation score,[2],≤ 0
C[C@H](Cc1ccc(O)c(O)c1)[C@@H](C)Cc1ccc(O)c(O)c1,scaled lipid accumulation score,[2],≤ -0.055
COCCCN1CCC(NC(=O)c2cc(Cl)c(N)c3c2OCC3)CC1 [Prucalopride Succinat],scaled lipid accumulation score,[4],0.028
same,scaled lipid accumulation score,[2],0.03
COCCCN1CCC(NC(=O)c2cc(Cl)c(N)c3c2OCC3)CC1 [Prucalopride],scaled lipid accumulation score,[4],≤ 0
same,scaled lipid accumulation score,[2],≤ 0
CC1(C)O[C@H]2CC(=O)OC[C@]23[C@H]2CC[C@@]4(C)[C@H](c5ccoc5)OC(=O)[C@H]5O[C@]54[C@]2(C)C(=O)C[C@@H]13 [Limonin],scaled lipid accumulation score,[4],≤ 0
same,scaled lipid accumulation score,[2],0.008
O=C(O)CCC/C=C/C[C@@H]1[C@@H](CC[C@@H](O)CCc2ccccc2)[C@H](O)C[C@@H]1O [5-trans Latanoprost (free acid)],scaled lipid accumulation score,[1],≤ 0
O=C1O[C@H]([C@@H](O)CO)C([O-])=C1O.[Na+] [Sodium ascorbate],scaled lipid accumulation score,[4],≤ 0
same,scaled lipid accumulation score,[2],≤ -0.001
CCCCC[C@H](O)/C=C/[C@H]1C(=O)C[C@H](O)[C@@H]1C/C=C\CCCC(=O)OCC(O)CO (some centres not stated) [Prostaglandin D2-1-glyceryl ester],scaled lipid accumulation score,[1],≤ 0
CN1C(=O)C(Cc2c[nH]c3ccccc23)NC1=S (configuration not stated) [Necrostatin-1],scaled lipid accumulation score,[5],0.008
same,scaled lipid accumulation score,[6],≤ 0
same,scaled lipid accumulation score,[7],≤ 0
same,scaled lipid accumulation score,[4],≤ -0.009 and ≤ 0
same,scaled lipid accumulation score,[2],≤ 0 and 0.03
CCCc1c(OCCCCc2nnn[nH]2)ccc(C(C)=O)c1O,scaled lipid accumulation score,[1],≤ 0 and ≤ -0.021
same,scaled lipid accumulation score,[2],0.011
COc1cc2c(cc1OC)-c1c/c(=N\c3c(C)cc(C)cc3C)n(C)c(=O)n1CC2 [Trequinsin],scaled lipid accumulation score,library stock concentration: 4.9 mM,0.164
same,scaled lipid accumulation score,library stock concentration: 12.3 mM,0.244
COc1cc2c(cc1OC)-c1c/c(=N\c3c(C)cc(C)cc3C)n(C)c(=O)n1CC2 [Trequinsin hydrochloride],scaled lipid accumulation score,[2],0.494 and 0.174
C#CC(N)CCC(=O)O (configuration not stated) [gamma-Acetylinic GABA],scaled lipid accumulation score,[2],0.037
"C1CCC2(CC1)CCNCC2 [4,4-Pentamethylenepiperidine hydrochloride]",scaled lipid accumulation score,[2],0.028
CCCCCCCCCCCCCCCCCCCCCC(=O)NCCS(=O)(=O)O [N-Docosanoyl Taurine],scaled lipid accumulation score,[1],≤ 0
C(=C/CCNC)(/c1c2cccc1)\c3c(cccc3)CC2.Cl [Nortriptyline hydrochloride],scaled lipid accumulation score,[2],1.04 (active)
N[C@H]1CCN(O)C1=O,scaled lipid accumulation score,[2],≤ 0
NCc1cccc2ccncc12 [8-Isoquinoline methanamine (hydrochloride)],scaled lipid accumulation score,[1],0.003
CCCCCCNC(=O)Nc1ccc(S(=O)(=O)Nc2ccc(CCNC[C@H](O)COc3ccc(O)cc3)cc2)cc1,scaled lipid accumulation score,[2],0.462
O=C(O)CCCCCC[C@H]1C(=O)C[C@@H](O)[C@@H]1/C=C/[C@@H](O)Cc1ccccc1 [16-phenyl tetranor Prostaglandin E1],scaled lipid accumulation score,[1],0.017
CCCCCCCCCCCCCCCC(=O)OC[C@H](COP(=O)([O-])OCC[N+](C)(C)C)OC(=O)CCCC(=O)/C=C/C(=O)O,scaled lipid accumulation score,[1],0.034
O=C1C(Cl)=C(N2CCOCC2)C(=O)N1c1ccc(Cl)c(Cl)c1,scaled lipid accumulation score,[4],≤ -0.009
same,scaled lipid accumulation score,[2],≤ 0
COCC(=O)NC/C=C/c1ccc2ncnc(Nc3ccc(Oc4ccc(C)nc4)c(C)c3)c2c1 [listing 1 of 2 here],scaled lipid accumulation score,[5],≤ 0
same,scaled lipid accumulation score,[6],≤ 0 and ≤ -0.005
same,scaled lipid accumulation score,[7],≤ 0 and ≤ -0.005
same,scaled lipid accumulation score,[2],0.108
COCC(=O)NC/C=C/c1ccc2ncnc(Nc3ccc(Oc4ccc(C)nc4)c(C)c3)c2c1 [listing 2 of 2 here],scaled lipid accumulation score,[2],1.46 (active)
COc1ccc(Nc2ncnc3ccc(OC)cc23)cc1 [MPMQ hydrochloride],scaled lipid accumulation score,[2],0.051
NC1=NCCN1CC(=O)O [Cyclocreatine],scaled lipid accumulation score,[2],≤ 0
CCCCCCCCCCCCCCCC(=O)NCCS(=O)(=O)O [N-Palmitoyl Taurine],scaled lipid accumulation score,[1],≤ 0
CCCS(=O)(=O)Nc1ccc(F)c(C(=O)c2c[nH]c3ncc(Cl)cc23)c1F [listing 1 of 2 here],scaled lipid accumulation score,[5],≤ 0
same,scaled lipid accumulation score,[6],≤ 0 and 0.028
same,scaled lipid accumulation score,[7],≤ 0 and 0.042
same,scaled lipid accumulation score,[4],≤ 0
same,scaled lipid accumulation score,[2],≤ 0
CCCS(=O)(=O)Nc1ccc(F)c(C(=O)c2c[nH]c3ncc(Cl)cc23)c1F [listing 2 of 2 here],scaled lipid accumulation score,[2],1.16 (active)
"CCCS(=O)(=O)Nc1ccc(F)c(C(=O)c2c[nH]c3ncc(-c4ccc(Cl)cc4)cc23)c1F [Vemurafenib (PLX4032, RG7204)]",scaled lipid accumulation score,[4],≤ 0
same,scaled lipid accumulation score,[2],≤ 0
Cc1noc(-c2ccc(CSCCC(=O)O)cc2)c1NC(=O)OC(C)c1ccccc1Cl (configuration not stated),scaled lipid accumulation score,[4],0.003
same,scaled lipid accumulation score,[2],≤ 0
CCCCCCCOC(=O)Cc1c(C)n(C(=O)c2ccc(Cl)cc2)c2ccc(OC)cc12 [Indomethacin heptyl ester],scaled lipid accumulation score,[1],0.015
